Experiment [1] addresses Ubiquitin carboxyl-terminal hydrolase 2 (Homo sapiens) (UniProt O75604). In words: qHTS Validation Assay for Inhibitors of Ubiquitin-specific Protease USP2a Using CHOP2 as the Reporter (AID 463106). In a few lines: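 Inhibition is expressed relative to NEM as the full-inhibition control, with concentration-response curves classed by fit quality, magnitude and activity. Enzyme (USP2 core, 10nM) meets 25nM Ub-CHOP2 after compound preincubation; readings are taken at 60min.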

Experiment [2] deals with DNA polymerase III PolC-type (Bacillus subtilis (strain 168)) (UniProt P13267). The experiment in a line: qHTS Validation Assay for the Inhibitors of DNA Replication in Gram-Positive Bacteria (AID 485295).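 Note: PicoGreen fluorescence of double-stranded DNA made on primed circular M13 template; series mostly up to about 57 µM.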 In a few lines:
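Reconstituted B. subtilis Pol III holoenzyme (PolC, beta clamp, SSB, primase) preincubated with compound, then M13Gori single-stranded circular template with dNTPs/NTPs added; room temperature reaction. Stopped with EDTA/PicoGreen; dsDNA fluorescence read, EDTA as full-inhibition control.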

A short description of experiment [3]: qHTS Validation Assay to Find Inhibitors of Chronic Active B-Cell Receptor Signaling (AID 485345; active = well fitted curve in the direction sought with a large enough effect in the main read-out, with a control signal flat, not every such curve was filed as active). In a few lines: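 TMD8 ABC-DLBCL cells with dox-inducible green luciferase–IκBα fusion and red native luciferase; compounds 46 uM–3 nM, 4 h at 37C with doxycycline in 0.5% FBS IMDM. Green/red ratio normalized to basal and 10 uM MG-132.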
Experiment [4] can be described thus: Quantitative high throughput screen for delayed death inhibitors of the malarial parasite plastid, 96 hour incubation (AID 488745).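 Note: luciferase-expressing P. falciparum in erythrocytes at 2% hematocrit and 0.1% parasitemia; series mostly up to about 29 µM; nearly all actives have a fitted effect of over 70% in size.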 In a few lines: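 Readout is firefly luciferase luminescence from an integrated reporter in P. falciparum; lower signal marks inhibited growth. Cultures at 2% hematocrit and 0.1% parasitemia were treated with compound across two generations (96 h, 37 C, 5% CO2).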

The target of experiment [5] is Thioredoxin reductase 1, cytoplasmic (Rattus norvegicus) (UniProt O89049). In words: qHTS Assay for Substrates of Mammalian Selenoprotein Thioredoxin Reductase 1 (TrxR1) (AID 488772).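 Note: series mostly up to about 57 µM; a drop in NADPH fluorescence below the no-compound background marks a TrxR1 substrate.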 In a few lines: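 In this dual-purpose format, potential substrates are identified from the first fluorescence read after selenite addition, not from the 8-minute delta. Rat enzyme is preincubated with NADPH and then with compound at ~22 deg C.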

The target of experiment [6] is Flap endonuclease 1 (Homo sapiens) (UniProt P39748). The experiment in a line: qHTS Validation Assay for the Inhibitors of Human Flap endonuclease 1 (FEN1) (AID 488816). In a few lines:
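Steps: add FEN1 (10 nM reagent) or buffer only; pin compounds; hold 15 min at room temperature; start with substrate, 50 nM final; read at 0 and 15 min; correct, normalize and fit a four-parameter Hill curve.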

The target in experiment [7] is M-phase phosphoprotein 8 (Homo sapiens) (UniProt Q99549). In words: qHTS Validation Assay for Inhibitors for MPP8 Chromodomain Interactions with Methylated Histone Tails (AID 488949). Note: nearly all actives have a fitted effect of over 55% in size. Note: potency is the fitted concentration of half-maximal effect. In a few lines: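 MPP8 (50 nM) was pre-bound to 50 nM biotinylated H3(1-18)K9me3 peptide in PBS pH 7.4 with 0.01% Tween-20. Compounds were then added for 30 min at room temperature, and complex disruption was read by AlphaScreen with streptavidin donor and nickel-chelate acceptor beads.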
M-phase phosphoprotein 8 (Homo sapiens), sequence (Q99549 whole entry, looked up): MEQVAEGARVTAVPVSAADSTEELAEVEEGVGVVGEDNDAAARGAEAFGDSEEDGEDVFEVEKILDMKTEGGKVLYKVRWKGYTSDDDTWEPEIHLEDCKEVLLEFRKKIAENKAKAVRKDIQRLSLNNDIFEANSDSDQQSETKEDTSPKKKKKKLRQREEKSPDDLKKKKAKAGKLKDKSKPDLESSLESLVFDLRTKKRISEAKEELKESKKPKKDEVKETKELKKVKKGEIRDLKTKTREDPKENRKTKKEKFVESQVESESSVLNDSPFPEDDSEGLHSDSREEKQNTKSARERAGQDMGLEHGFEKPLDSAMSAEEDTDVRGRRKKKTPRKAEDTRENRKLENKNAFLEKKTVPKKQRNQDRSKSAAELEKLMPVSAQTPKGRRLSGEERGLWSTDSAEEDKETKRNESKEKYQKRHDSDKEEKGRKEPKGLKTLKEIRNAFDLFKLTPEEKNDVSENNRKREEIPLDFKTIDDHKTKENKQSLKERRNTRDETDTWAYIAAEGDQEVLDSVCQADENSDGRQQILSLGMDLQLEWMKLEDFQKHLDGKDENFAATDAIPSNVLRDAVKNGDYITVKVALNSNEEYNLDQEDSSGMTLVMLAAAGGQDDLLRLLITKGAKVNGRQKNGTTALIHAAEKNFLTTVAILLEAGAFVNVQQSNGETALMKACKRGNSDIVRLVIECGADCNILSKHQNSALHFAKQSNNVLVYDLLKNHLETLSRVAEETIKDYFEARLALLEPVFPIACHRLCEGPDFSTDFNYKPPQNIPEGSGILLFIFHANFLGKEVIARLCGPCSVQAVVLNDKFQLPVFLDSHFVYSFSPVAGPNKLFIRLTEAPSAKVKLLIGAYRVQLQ
Background: Quantitative high-throughput screening tests each substance at several concentrations.

Experiment [8] concerns the target Chromobox protein homolog 1 (Homo sapiens) (UniProt P83916). In words: qHTS Validation Assay for Inhibitors of HP1-beta Chromodomain Interactions with Methylated Histone Tails (AID 488953). Note: nearly all actives have a fitted effect of over 50% in size. Note: potency is the fitted concentration of half-maximal effect. In a few lines: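 Disruption of preformed HP1-beta:H3K9me3 peptide complexes (both 50 nM, PBS pH 7.4 with 0.01% Tween-20) is measured by AlphaScreen after 30 min compound exposure at room temperature, using streptavidin donor and nickel chelate acceptor beads at 10 ug/mL final.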

Experiment [9] addresses Methanococcus maripaludis chaperonin (MmCpn) (UniProt Q6LX38). The experiment in a line: High-Throughput Screening for Modulators of Cytosolic Chaperonin Activity: MmCpn Primary Screen (AID 488978).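 Note: 50 nM MmCpn enzyme hydrolysing 30 µM ATP at 37 °C.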 In a few lines: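 MmCpn at 50 nM final was preincubated 5 min at RT with compound. ATP was then added at 30 uM final for 10 min at 37 C. ADP formed was detected by Transcreener HTRF (665/590 nm).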

Experiment [10] deals with Transient receptor potential cation channel subfamily V member 1 (Homo sapiens) (UniProt Q8NER1). The experiment in a line: HTS Assay for Compounds that Act as Enhancers of the Vanilloid Receptor 1 (AID 488979). In a few lines:
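TRPV1-expressing cells loaded with Fluo-8 calcium dye; compounds added and calcium influx read kinetically for 3 min (agonist phase), then capsaicin at EC20 added and read 2 min more for enhancement. Fluorescence ex 480/em 520 nm.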

Experiment [11] concerns the target Thyrotropin receptor (Homo sapiens) (UniProt P16473). In words: qHTS Assay for Antagonists of the Thyroid Stimulating Hormone Receptor (AID 488980). Note: series mostly up to about 58 µM. In a few lines:
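TSHR-transfected HEK293 cells (2000/well) in HEPES-buffered HBSS with 70 uM RO 20-1724 were stimulated with 4 nM TSH (EC80, final) in the presence of compound. cAMP was measured by HTRF competition after lysis and 30 min at RT.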

Experiment [12] concerns the target D(1A) dopamine receptor (Homo sapiens) (UniProt P21728). In words: HTS Assay for Allosteric Agonists of the Human D1 Dopamine Receptor: Primary Screen for Agonists (AID 488981). In a few lines:
(§1)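 Tetracycline-induced HEK293 T-REx cells force-coupled to calcium signalling were incubated overnight at 30 C and dye-loaded at room temperature. Calcium flux over 180 s after compound addition flagged agonists; a further 180 s read after EC20 dopamine flagged potentiators.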

The target is the same in experiment [13]. In words: HTS Assay for Allosteric Agonists of the Human D1 Dopamine Receptor: Primary Screen for Potentiators (AID 488982). In a few lines: as §1
Experiment [14] has the same target. In words: HTS Assay for Allosteric Agonists of the Human D1 Dopamine Receptor: Primary Screen for Antagonists (AID 488983).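 Note: calcium flux response to an EC80 dopamine challenge measured with no-wash dye; nearly all actives have a fitted effect of over 65% in size.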 In a few lines:
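Kinetic fluorescence at 1 cycle/sec tracked intracellular calcium in force-coupled, tetracycline-inducible HEK293 T-REx D1 cells. Loss of response to an EC80 dopamine dose, given 180 s after compound, marked antagonists.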

In experiment [15] the target is Beta-2 adrenergic receptor (Homo sapiens) (UniProt P07550). In words: qHTS validation assay of beta-arrestin-biased ligands of beta2-adrenergic receptor (AID 485366). In a few lines:
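Agonism was measured as beta-arrestin recruitment to recombinant beta2-AR, releasing tTA to drive luciferase. Cells were exposed for 18 hr at 37 degrees C to a series up to 46 microM. %Activity from corrected luminescence gave concentration-response curves.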

Experiment [16] concerns the target ATP-dependent 6-phosphofructokinase (Trypanosoma brucei brucei) (UniProt O15648). The experiment in a line: qHTS Validation Assay to Find Inhibitors of T. brucei phosphofructokinase (AID 485368). In a few lines:
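ADP-Glo luminescence, two-step: residual ATP depleted, then ADP converted to ATP for luciferase. Enzyme 1.25 nM, F6P 0.5 mM, ATP 0.1 mM, pH 8.0 TEA buffer, 45 min RT. Curves fitted and classed by quality and efficacy.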

Experiment [17] can be described thus: Quantitative high throughput screen for delayed death inhibitors of the malarial parasite plastid, 48 hour incubation (AID 488752). Note: nearly all actives have a fitted effect of over 65% in size. In a few lines: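 First, compound was pinned into RPMI 1640 medium containing 0.5% Albumax. Next, reporter-parasite-infected erythrocytes were added to 2% hematocrit and 0.1% parasitemia. After 48 h at 37 C under 5% CO2, luciferase detection reagent was added and luminescence read.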

The target in experiment [18] is Thioredoxin reductase 1, cytoplasmic (Rattus norvegicus) (UniProt O89049). In words: qHTS Assay for Inhibitors of Mammalian Selenoprotein Thioredoxin Reductase 1 (TrxR1) (AID 488773).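 Note: drop in NADPH fluorescence over an 8 min run after selenite addition; series mostly up to about 57 µM; nearly all actives have a fitted effect of over 40% in size.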 Particulars: Potency: inhibition. In a few lines: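 Inhibition is scored from the loss of NADPH fluorescence between first and last reads of an 8-min kinetic run. Selenite (400 uM) was the substrate, added after 15 min compound preincubation at room temperature.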

Results filed as inconclusive are left out. The source holds several records for some structures; these can differ, active in one and inactive in another. The source made the active and inactive calls. Unless noted, calls come from the whole dose curve; as a rule, active = well fitted curve in the direction sought with a large enough effect; inconclusive = small, poorly fitted or top-dose-only effect, or another doubt; inactive = no such curve, though single readings can be large; an effect the other way counts as inactive or inconclusive.

Ubiquitin carboxyl-terminal hydrolase 2 (Homo sapiens), sequence (O75604 whole entry, looked up): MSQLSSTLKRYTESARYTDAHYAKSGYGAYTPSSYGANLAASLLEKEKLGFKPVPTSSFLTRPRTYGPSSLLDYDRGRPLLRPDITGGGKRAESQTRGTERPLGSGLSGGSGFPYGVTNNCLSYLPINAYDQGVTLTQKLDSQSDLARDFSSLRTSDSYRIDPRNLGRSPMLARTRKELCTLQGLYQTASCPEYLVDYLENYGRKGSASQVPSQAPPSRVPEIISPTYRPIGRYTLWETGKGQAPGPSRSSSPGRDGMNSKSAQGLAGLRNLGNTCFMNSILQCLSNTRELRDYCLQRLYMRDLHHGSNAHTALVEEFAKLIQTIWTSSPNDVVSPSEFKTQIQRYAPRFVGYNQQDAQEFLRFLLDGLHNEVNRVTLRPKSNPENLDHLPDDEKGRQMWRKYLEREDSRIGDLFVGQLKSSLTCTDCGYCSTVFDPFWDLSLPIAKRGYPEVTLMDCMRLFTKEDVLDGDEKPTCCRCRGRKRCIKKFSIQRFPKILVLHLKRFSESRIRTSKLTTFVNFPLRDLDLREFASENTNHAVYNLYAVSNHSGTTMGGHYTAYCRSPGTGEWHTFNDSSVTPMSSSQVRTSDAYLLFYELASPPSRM
Flap endonuclease 1 (Homo sapiens), sequence (P39748 whole entry, looked up): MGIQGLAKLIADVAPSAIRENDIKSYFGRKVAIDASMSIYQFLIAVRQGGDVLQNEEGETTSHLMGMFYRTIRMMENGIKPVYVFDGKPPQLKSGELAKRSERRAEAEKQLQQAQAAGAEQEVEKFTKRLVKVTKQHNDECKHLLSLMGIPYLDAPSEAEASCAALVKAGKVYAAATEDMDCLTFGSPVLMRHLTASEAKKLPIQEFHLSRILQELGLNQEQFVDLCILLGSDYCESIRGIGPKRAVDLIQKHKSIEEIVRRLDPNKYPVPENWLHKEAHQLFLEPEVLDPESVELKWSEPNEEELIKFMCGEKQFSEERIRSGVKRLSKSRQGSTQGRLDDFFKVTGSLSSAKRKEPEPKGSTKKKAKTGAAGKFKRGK
Transient receptor potential cation channel subfamily V member 1 (Homo sapiens), sequence (Q8NER1 whole entry, looked up): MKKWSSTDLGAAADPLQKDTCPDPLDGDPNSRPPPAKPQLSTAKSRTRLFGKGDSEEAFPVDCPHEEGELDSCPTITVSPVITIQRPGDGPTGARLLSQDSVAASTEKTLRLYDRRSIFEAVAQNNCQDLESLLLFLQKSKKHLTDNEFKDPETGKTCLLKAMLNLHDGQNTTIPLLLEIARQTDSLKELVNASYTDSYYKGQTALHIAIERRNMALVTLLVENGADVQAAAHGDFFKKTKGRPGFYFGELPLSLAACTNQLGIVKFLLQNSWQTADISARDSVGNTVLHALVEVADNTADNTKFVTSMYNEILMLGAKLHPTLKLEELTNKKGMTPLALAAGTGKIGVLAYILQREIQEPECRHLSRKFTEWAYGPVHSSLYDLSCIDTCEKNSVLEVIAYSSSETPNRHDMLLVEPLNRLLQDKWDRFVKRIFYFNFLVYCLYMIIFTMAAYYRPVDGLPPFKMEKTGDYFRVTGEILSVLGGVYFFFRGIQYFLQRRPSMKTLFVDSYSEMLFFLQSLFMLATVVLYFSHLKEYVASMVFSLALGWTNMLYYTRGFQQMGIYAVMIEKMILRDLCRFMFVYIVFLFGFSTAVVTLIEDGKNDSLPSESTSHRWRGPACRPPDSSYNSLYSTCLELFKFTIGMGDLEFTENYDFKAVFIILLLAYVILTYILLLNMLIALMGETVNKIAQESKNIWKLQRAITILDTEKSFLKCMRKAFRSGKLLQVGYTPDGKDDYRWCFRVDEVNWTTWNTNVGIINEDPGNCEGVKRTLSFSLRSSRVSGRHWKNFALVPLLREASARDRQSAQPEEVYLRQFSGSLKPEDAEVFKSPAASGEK
Thyrotropin receptor (Homo sapiens), sequence (P16473 whole entry, looked up): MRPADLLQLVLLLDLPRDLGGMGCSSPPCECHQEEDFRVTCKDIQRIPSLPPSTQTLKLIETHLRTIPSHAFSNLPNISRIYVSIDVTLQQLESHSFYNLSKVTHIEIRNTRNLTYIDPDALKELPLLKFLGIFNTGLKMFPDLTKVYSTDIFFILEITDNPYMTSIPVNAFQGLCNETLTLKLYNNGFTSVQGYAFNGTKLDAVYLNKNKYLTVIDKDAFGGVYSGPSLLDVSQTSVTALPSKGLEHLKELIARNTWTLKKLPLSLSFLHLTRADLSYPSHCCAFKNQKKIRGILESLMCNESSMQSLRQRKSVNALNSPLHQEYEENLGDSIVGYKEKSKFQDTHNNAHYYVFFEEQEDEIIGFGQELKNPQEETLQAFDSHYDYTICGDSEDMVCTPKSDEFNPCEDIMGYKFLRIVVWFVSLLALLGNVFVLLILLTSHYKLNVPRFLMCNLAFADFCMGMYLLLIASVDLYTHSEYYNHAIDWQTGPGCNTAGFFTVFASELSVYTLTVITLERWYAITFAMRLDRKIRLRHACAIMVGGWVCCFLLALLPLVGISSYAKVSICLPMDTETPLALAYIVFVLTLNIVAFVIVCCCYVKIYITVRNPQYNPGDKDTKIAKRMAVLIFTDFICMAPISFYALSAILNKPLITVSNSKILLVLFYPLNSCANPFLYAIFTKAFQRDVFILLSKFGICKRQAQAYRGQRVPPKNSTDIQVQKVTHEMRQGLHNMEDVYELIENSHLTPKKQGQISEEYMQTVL
Chromobox protein homolog 1 (Homo sapiens), sequence (P83916 whole entry, looked up): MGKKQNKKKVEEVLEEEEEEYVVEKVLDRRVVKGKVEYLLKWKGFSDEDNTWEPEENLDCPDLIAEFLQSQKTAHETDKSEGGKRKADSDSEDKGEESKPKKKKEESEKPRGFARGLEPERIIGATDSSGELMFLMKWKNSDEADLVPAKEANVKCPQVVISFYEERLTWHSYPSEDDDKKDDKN
Methanococcus maripaludis chaperonin (MmCpn), sequence (Q6LX38 1-543): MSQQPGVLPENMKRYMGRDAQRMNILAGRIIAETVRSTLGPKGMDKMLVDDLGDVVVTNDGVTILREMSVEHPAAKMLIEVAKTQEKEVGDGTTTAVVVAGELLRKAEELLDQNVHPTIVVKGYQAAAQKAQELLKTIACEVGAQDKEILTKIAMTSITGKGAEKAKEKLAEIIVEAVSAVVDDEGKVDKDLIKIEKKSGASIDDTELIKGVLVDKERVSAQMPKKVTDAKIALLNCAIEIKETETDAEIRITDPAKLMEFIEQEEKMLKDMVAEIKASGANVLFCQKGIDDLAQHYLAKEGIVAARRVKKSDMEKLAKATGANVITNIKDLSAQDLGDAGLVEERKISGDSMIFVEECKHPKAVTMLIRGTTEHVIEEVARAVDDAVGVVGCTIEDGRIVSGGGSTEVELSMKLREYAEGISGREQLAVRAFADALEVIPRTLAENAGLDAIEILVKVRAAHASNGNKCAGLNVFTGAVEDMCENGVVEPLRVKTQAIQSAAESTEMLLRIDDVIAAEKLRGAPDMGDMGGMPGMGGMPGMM
Beta-2 adrenergic receptor (Homo sapiens), sequence (P07550 whole entry, looked up): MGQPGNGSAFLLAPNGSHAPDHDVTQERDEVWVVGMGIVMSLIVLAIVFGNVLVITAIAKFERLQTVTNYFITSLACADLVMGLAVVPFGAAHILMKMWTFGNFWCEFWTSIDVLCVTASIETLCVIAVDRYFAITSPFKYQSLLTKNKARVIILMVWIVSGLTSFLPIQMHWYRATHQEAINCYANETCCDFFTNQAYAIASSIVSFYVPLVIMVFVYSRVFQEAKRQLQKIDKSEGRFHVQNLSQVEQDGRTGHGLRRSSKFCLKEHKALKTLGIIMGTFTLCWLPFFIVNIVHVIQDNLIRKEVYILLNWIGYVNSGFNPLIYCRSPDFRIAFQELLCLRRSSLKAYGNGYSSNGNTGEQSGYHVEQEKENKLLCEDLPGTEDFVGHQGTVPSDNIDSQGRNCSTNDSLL

Consider `CC(C)NCC(O)c1ccc(O)c(O)c1` (configuration not stated), for which the Potency entry in [1], in [2], in experiment [3], in [4], in experiment [6] and in experiment [7] was “inactive” throughout. For the same molecule, the Potency entry in experiment [12], in experiment [13] and in experiment [14] was “inactive” each time. Besides, the molecule was called inactive in [5], in experiment [9], in experiment [10] and in experiment [11]. In experiment [8], the Potency is 0.0106 µM (active).

Turning to `COc1ccccc1N1CCN(CC(O)COc2cccc3ccccc23)CC1` (configuration not stated), the Potency result in experiment [1], in experiment [2], in experiment [16], in experiment [4], in experiment [17] and in experiment [18] was “inactive” throughout. Besides, the Potency entry in [6], in experiment [12], in experiment [13] and in [14] was “inactive” each time. Also, the result in experiment [15], in [5], in experiment [9], in experiment [10] and in experiment [11] was inactive. In addition, the Potency in experiment [8] was 39.8 µM (active).

Turning to `O=C1N(c2ccccc2)c2ccccc2C1(Cc1ccncc1)Cc1ccncc1`, the Potency entry in experiment [1], in experiment [2], in experiment [18], in experiment [6], in [7] and in experiment [8] was “inactive” throughout. The Potency entry in experiment [12], in experiment [13] and in experiment [14] was “inactive” in each case. The molecule was classed as inactive in experiment [15], in experiment [5], in experiment [9] and in [10].

For the molecule `O=c1c(O)c(-c2ccc(O)c(O)c2)oc2cc(O)cc(O)c12`, the molecule was classed as inactive in experiment [15], in [5], in [9], in [10] and in experiment [11]. Moreover, the Potency entry in experiment [18] and in experiment [12] was “inactive” throughout.

Regarding `Cn1cnc2c1c(=O)[nH]c(=O)n2C`, the Potency result in experiment [1], in [2], in experiment [4], in experiment [18], in experiment [6] and in experiment [7] was “inactive” each time. Further, the Potency result in [8], in experiment [12], in [13] and in [14] was “inactive” each time. The outcome in [15], in experiment [5], in [9], in experiment [10] and in experiment [11] was inactive.

As for `CN1C2CCC1CC(OC(=O)C(CO)c1ccccc1)C2` (configuration not stated), the Potency entry in experiment [2], in experiment [3], in experiment [16], in [4], in experiment [7] and in experiment [12] was “inactive” throughout. The Potency entry in experiment [13] and in experiment [14] was “inactive” each time. Besides, the result in [15], in experiment [9] and in experiment [10] was inactive.

`CCOC(=O)Nc1ccc(NCc2ccc(F)cc2)nc1N`: the Potency result in experiment [1], in [2], in experiment [12], in experiment [13] and in [14] was “inactive” each time. The outcome in [15], in experiment [5], in experiment [9], in experiment [10] and in experiment [11] was inactive. In addition, the Potency in [7] was 39.8 µM (active) and inactive.

(Values after PubChem BioAssay (NCATS).)
